Source: ChEMBL document CHEMBL3988442, “University of Dundee, Small-Polar-MMV Screening Library” (2021)
About 900 (1.7%) of roughly 53,000 compounds showed an effect of 50% or more. This excerpt belongs to a sample that is enriched for strong results.

Tested on: Mycobacterium tuberculosis
Test: Cornell - Phenotypic assay to identify agents that inhibit growth of Mycobacterium tuberculosis
Assay type: functional
Set-up: scale not given: direction of the effect not stated beside the values
Conditions: 10 mM as filed; unlikely as a test dose

Point of comparison: `CCNC(=O)N1CCC(=Cc2ccccc2)CC1`, “Percent Effect” value 31.8%. Against it:
- O=C(O)C(F)(F)F.c1cnc(N2C[C@@H]3COC[C@]3(COCC3CCCC3)C2)nc1 — higher, 53.05%
- CCOCC1CN(Cc2cnn(C)c2)Cc2ncn(C)c21 (stereo not given) — lower, 21.37%
- Cc1ccc(CN2C[C@H](OCCN(C)C)[C@H]3COC[C@H]32)o1.O=C(O)C(F)(F)F.O=C(O)C(F)(F)F — lower, 19.04%
- CNC(=O)N1CCC(=Cc2ccccc2)CC1 — higher, 50.2%
- CCCNC(=O)CCNC(=O)N1CCC(=Cc2ccccc2)CC1 — lower, -1.003%
- COC(=O)N1CCC(CNC(=O)C2CCN(S(C)(=O)=O)CC2)CC1 — lower, -2.459%
- CCn1ccc(-c2cc(NCCCOc3cccc(C)c3)nc(C)n2)n1 — lower, 27.92%
- CCn1ccc(-c2cc(NCCCOc3ccccc3C)nc(C)n2)n1 — higher, 93.67%
- COc1ccccc1OCCNCCn1cccn1 — lower, 4.031%
- CC1(C)OC(=O)N(CCOc2ccc(F)cc2)C1=O — lower, 15.77%
- CN1CCOC(C)(C(=O)N2CCN(C3CCCC3)CC2)C1 (stereo not given) — lower, -58.81%
- CNC(=O)CNCC1(O)CCCN(Cc2ccc(F)c(F)c2)C1=O (stereo not given) — lower, -12.88%
- Cc1ccsc1CN(c1nc(CCN)nc2ccccc12)C1CC1 — higher, 64.64%
- NCCc1nc(N(Cc2nccs2)C2CC2)c2ccccc2n1 — lower, -24.34%
- NCCc1nc(N(Cc2cncs2)C2CC2)c2ccccc2n1 — lower, -19.06%
- CN(C)C(CNC(=O)c1cccc(C(N)=O)c1)c1ccccc1Cl (stereo not given) — lower, -40.94%
- N#Cc1nccnc1N1CCC(COCc2ccccc2)C1 (stereo not given) — lower, 4.332%
- N#Cc1nccnc1N1CCC(CSc2ccccc2)C1 (stereo not given) — higher, 53.28%
- N#Cc1nccnc1N1CCC(Cc2ccccc2)C1 (stereo not given) — lower, 17.71%
- CC(C)C(NC(=O)c1ccc(N2CCOCC2)nc1)c1cccs1 (stereo not given) — lower, 5.892%
- CC(C)C(NC(=O)c1nc(N2CCOCC2)ncc1Cl)c1cccs1 (stereo not given) — lower, 19.79%
- CC(C)C(NC(=O)c1cnc(N2CCOCC2)nc1)c1cccs1 (stereo not given) — higher, 69.04%
- CC(=O)Nc1ccc(Oc2ccc3c(c2)OCO3)nc1 — lower, 12.25%
- CC(C)N1CC2(CCCN(c3ccccn3)C2)CCC1=O (stereo not given) — lower, 8.106%
- CCc1ccc(C(=O)NCC2CCCN2CC)o1 (stereo not given) — lower, 3.045%
- CCc1cnc(N2CC[C@H]3[C@@H]2CCC(=O)N3c2cccnc2)nc1.O=C(O)C(F)(F)F.O=C(O)C(F)(F)F — lower, 5.714%
- Cc1nc2c(Nc3cccc(C#N)c3)nc(N)nc2n1C — higher, 106.8%
- Cc1nc2c(Nc3ccc(C#N)cc3)nc(N)nc2n1C — lower, 2.918%
- CC(=O)c1ccc(Nc2nc(N)nc3c2nc(C)n3C)cc1 — lower, 11.87%
- CCc1nc(CN(C)Cc2ncc(-c3cccs3)o2)cs1 — lower, 22.49%
- CN(Cc1nnc(-c2cccs2)o1)C(C(N)=O)c1cccc(F)c1 (stereo not given) — lower, 15.31%
- CCc1nc(CN(C)Cc2nnc(-c3cccs3)o2)cs1 — higher, 57.32%
- Cc1cc(NC(=O)c2ccccc2Br)n(C)n1 — lower, 11.86%
- Cc1cnn(CC2CCCN2Cc2coc(-c3cccc(F)c3)n2)c1 (stereo not given) — higher, 42.46%
- OC(COCc1ccco1)CN1CCC(Cn2cccn2)CC1 (stereo not given) — lower, -18.82%
- COc1ccc2c(c1)OCC(Cc1ccc(N)nc1C)C2 (stereo not given) — higher, 38.23%
- COc1cccc2c1OCC(Cc1ccc(N)nc1C)C2 (stereo not given) — lower, 28.19%
- COc1ccc2c(c1)OCC(Cc1ccc(C)nc1N)C2 (stereo not given) — lower, 9.156%
- COc1cccc2c1OCC(CNc1cc(N)nc(SC)n1)C2 (stereo not given) — higher, 106%
- COc1ccc2c(c1)OCC(CNc1cc(N)nc(SC)n1)C2 (stereo not given) — higher, 106.6%
- COc1cccc2c1OCC(CNc1ccc(C)nn1)C2 (stereo not given) — lower, 22.84%
- Cc1nccc(-c2cccc(NCC(=O)N3CCNC(=O)C3)c2)n1 — lower, 4.567%
- CNC(=O)c1cccc(CC2COCCN(Cc3ccc(C)o3)C2)n1 (stereo not given) — lower, 0.6767%
- Cc1ccc(S(=O)(=O)NCCc2ccoc2)s1 — higher, 103.3%
- Cc1ccc(S(=O)(=O)NCC(O)c2ccoc2)s1 (stereo not given) — lower, 10.79%
- COC(=O)c1sccc1S(=O)(=O)NCCc1ccoc1 — higher, 39.87%
- O=S(=O)(NCC1COc2ccccc2C1)N1CCCC1 (stereo not given) — lower, 15.67%
- OC1=C2C(=Nc3n[nH]c(O)c3C2c2ccco2)CCC1 (stereo not given) — lower, 27.79%
- Cc1cnn(CC2CCCN2CCc2nc3ccccc3c(=O)[nH]2)c1 (stereo not given) — higher, 106.5%
- Cc1cnn(CC2CCCCN2Cc2nc(N)c3ccccc3n2)c1 (stereo not given) — lower, 31.76%
- Cc1nc(C)n(CC2CCCN2Cc2nc3ccccc3c(=O)[nH]2)n1 (stereo not given) — lower, -38.81%
- Cc1cnn(CC2CCCN2Cc2noc(-c3ccccc3)n2)c1 (stereo not given) — lower, 10.45%
- Cc1cnn(CC2CCCN2Cc2nc3ccccc3n2C)c1 (stereo not given) — higher, 81.85%
- Cc1cnn(CC2CCCN2C(=O)CCc2nc3ccccc3[nH]2)c1 (stereo not given) — lower, 16.22%
